# Results published in PubChem BioAssay AID651710 (Broad Institute, 2012).
# Hit rate of the full screen: of about 360,000 compounds, about 1,600 (0.44%) were called active.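 How the source made its calls: active means every replicate showing at least 50% inhibition; inconclusive means mean inhibition at least 50% but not in every replicate; inactive means the rest.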 The list comes from a sample in which actives are over-represented; it also holds similar structures and randomly drawn compounds.
# Target: DNA repair protein RAD52 homolog (Homo sapiens) (UniProt P43351)
# Sequence (P43351 whole entry, looked up): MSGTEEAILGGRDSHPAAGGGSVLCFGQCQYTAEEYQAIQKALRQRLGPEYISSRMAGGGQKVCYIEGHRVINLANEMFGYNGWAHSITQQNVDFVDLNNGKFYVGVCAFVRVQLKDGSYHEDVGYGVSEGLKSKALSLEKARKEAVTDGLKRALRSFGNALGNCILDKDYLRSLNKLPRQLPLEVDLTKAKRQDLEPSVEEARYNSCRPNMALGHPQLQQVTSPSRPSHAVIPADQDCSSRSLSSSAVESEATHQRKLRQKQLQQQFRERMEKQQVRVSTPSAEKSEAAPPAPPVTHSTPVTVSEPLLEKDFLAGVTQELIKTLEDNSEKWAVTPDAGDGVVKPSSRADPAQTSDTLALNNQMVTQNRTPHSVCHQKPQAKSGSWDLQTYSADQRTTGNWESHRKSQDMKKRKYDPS
# Assay: RAD52 DNA annealing inhibitors, primary screen, biochemical, FRET, single point, set 2 (AID 651710)
# Details: recombinant RAD52 DNA annealing, FRET fluorescence; at 18.7 µM; active compounds read high
row,SMILES,inhibition
1,CO[C@@H]1CN(C)C(=O)c2ccc(NC(=O)C3CC3)cc2OC[C@@H](C)N(Cc2ccncc2)C[C@@H]1C,17% (inactive)
2,COc1ccccc1C#Cc1ccc([C@@H]2[C@H](CO)N3CCCCN(C(=O)C4CCCC4)C[C@@H]23)cc1,71% (active)
3,OC[C@H]1[C@@H](c2ccc(/C=C/c3ccccc3)cc2)[C@H]2CN(Cc3cccnc3)CCCCN21,57.1% (active)
4,CC(O)c1ccc(OCCN(C)c2ccccn2)cc1 (stereo not given),-7.28% (inactive)
5,O=C(NCCc1ccccn1)c1cc(-c2ccc(Cl)cc2)nc2ccccc12,-15.9% (inactive)
6,N#C[C@@H]1[C@H](c2ccccc2C2=CCCCC2)[C@@H](CO)N1S(=O)(=O)c1cccc(F)c1,-3.37% (inactive)
7,Cc1ccc(S(=O)(=O)N2C[C@H](O)COC[C@@H]3O[C@@H](CC(=O)NCC4CCCCC4)CC[C@H]32)cc1,37.6% (inactive)
8,O=C1O[C@@H](c2ccccc2)[C@@H](c2ccccc2)N2[C@@H](c3ccccc3OCCO)[C@]3(C(=O)Nc4ccc(C#CC5(O)CCCCCC5)cc43)[C@@H](C(=O)N3CCCCCCC3)[C@H]12,6.97% (inactive)
9,COCCOC(=O)N1C(=O)[C@@]2(c3cc(C#CCNC(N)=O)ccc31)[C@H](C(=O)N1CCN(c3ncccn3)CC1)[C@H]1C(=O)O[C@H](c3ccccc3)[C@H](c3ccccc3)N1[C@@H]2c1ccccc1OCCO,31.5% (inactive)
10,Cc1ccc(C(=O)N/C(=C\c2ccc(F)cc2)C(=O)NCCN2CCOCC2)cc1,-4.68% (inactive)
11,CO[C@@H]1CN(C)C(=O)c2cc(NS(=O)(=O)c3cn(C)cn3)ccc2OC[C@@H](C)N(CCC(F)(F)F)C[C@H]1C,7.94% (inactive)
12,CO[C@H]1CN(C)C(=O)c2ccc(NC(=O)c3cccc(F)c3)cc2OC[C@@H](C)N(C(C)=O)C[C@@H]1C,3.49% (inactive)
13,CC(C)NC(=O)N(C)C[C@H]1OCCCC[C@H](C)Oc2ccc(NC(=O)CCC(F)(F)F)cc2C(=O)N([C@@H](C)CO)C[C@@H]1C,-0.514% (inactive)
14,CC1=NNC(=O)C1CCC(=O)N/N=C\c1ccc(Cl)c(Cl)c1 (stereo not given),-0.875% (inactive)
15,O=C(c1cnccn1)N1CC(=O)N2[C@H](C1)[C@@H](c1ccc(C#CC3CCCCC3)cc1)[C@@H]2CO,13.7% (inactive)
16,COc1cccc(CNc2nc(NCc3ccccc3OC)nc3ccsc23)c1,-11.5% (inactive)
17,S=C(NCCCc1cnc[nH]1)NCCCN(Cc1ccc(Cl)c(Cl)c1)c1ccc(Br)cn1,-1.73% (inactive)
18,COc1ccc(N(Cc2ccc(N(C)C)cc2)C(=O)c2ccc(S(C)(=O)=O)cc2)cc1,2.51% (inactive)
19,COc1cccc(CNc2nc(NCc3cccs3)nc3ccsc23)c1,63.7% (active)
20,COCC(=O)N(C)C[C@H]1Oc2cc(C#C[C@@H](C)O)ccc2S(=O)(=O)N([C@@H](C)CO)C[C@@H]1C,-1.74% (inactive)
21,O=C(NCCN1CCN(Cc2ccccc2)CC1)c1cc2c(=O)[nH]c3ccccc3c2s1,-32.4% (inactive)
22,COCC(=O)N(C)C[C@@H]1Oc2ncc(C#Cc3ccccc3OC)cc2C(=O)N([C@@H](C)CO)C[C@H]1C,0.963% (inactive)
23,CCc1ccc(S(=O)(=O)NCC(O)COc2ccc(OC)cc2)cc1 (stereo not given),-8.48% (inactive)

row,SMILES,inhibition
1,CCOCCCNC(=S)Nc1ccc2nc(N3CCN(CC)CC3)cc(C)c2c1,61% (active)
2,COCC#Cc1ccc2c(c1)O[C@@H](CN(C)C(=O)Nc1ccccc1F)[C@H](C)CN([C@H](C)CO)S2(=O)=O,11.1% (inactive)
3,COc1ccc2c3c(n(C)c2c1)[C@H](CO)N(S(=O)(=O)c1ccc(C)cc1)CC31CCN(C(=O)c2ccccn2)CC1,21.8% (inactive)
4,CCOC(=O)c1ccc(NC(=O)C2CC(=O)N(c3ccc4c(c3)OCCO4)C2)cc1 (stereo not given),-4.32% (inactive)
5,C[C@@H]1CN([C@H](C)CO)C(=O)c2cc(NS(=O)(=O)c3ccc(Cl)cc3)ccc2O[C@@H](C)CCCCO[C@H]1CN(C)Cc1ccccc1,64.2% (active)
6,C[C@@H]1CCCCO[C@H](CN(C)S(=O)(=O)c2cccs2)[C@H](C)CN([C@@H](C)CO)C(=O)c2cc(NS(=O)(=O)c3cccs3)ccc2O1,-2.6% (inactive)
7,COc1cccc(-c2ccc([C@@H]3[C@@H](CO)N4C(=O)CN(C(=O)C5CCCCC5)C[C@H]34)cc2)c1,-17.9% (inactive)
8,COCCNc1nc(NCc2ccc(NC(C)=O)cc2)c2sccc2n1,-6.25% (inactive)
9,C#Cc1cc(N2CCN(C(=O)c3ccoc3)CC2)n2nc(-c3cccc(Cl)c3)cc2n1,10.8% (inactive)
10,COc1ccc(-c2nn(-c3ccccc3)cc2/C=C\C(=O)N2CCOCC2)cc1[N+](=O)[O-],-18.6% (inactive)
11,Cc1ccc(COc2ccc(C(=O)NN)cc2)cc1,-18.7% (inactive)
12,CCN(CC)CCNC(=O)c1ccc(NC(=O)c2cc(-c3ccncc3)nc3ccccc23)cc1,54.5% (active)
13,CCN1CCCC1CNC(=O)c1ccc2c(c1)NC(=O)/C(=C\c1ccccc1F)S2 (stereo not given),87.1% (active)
14,COc1ccccc1C#Cc1cnc2c(c1)C(=O)N([C@@H](C)CO)C[C@@H](C)[C@H](CN(C)C(=O)CN(C)C)O2,42.2% (inactive)
15,O=C([C@@H]1[C@@H](CO)[C@@H]2Cn3c(ccc(-c4ccccc4)c3=O)[C@H]1N2CCC(F)(F)F)N1CCCCC1,9.81% (inactive)
16,O=C(Cc1ccccn1)N[C@H]1CC[C@@H](CC(=O)N2CCCCC2)O[C@@H]1CO,-3.74% (inactive)
17,C[C@H](CO)N1C[C@H](C)[C@H](CN(C)C)Oc2ccc(NC(=O)Nc3ccc(F)cc3)cc2CC1=O,-3.53% (inactive)
18,C[C@@H]1CN([C@@H](C)CO)C(=O)c2cc(-c3cccnc3)cnc2O[C@H]1CN(C)Cc1ccc(-c2ccccc2)cc1,20.1% (inactive)
19,CC(=O)Nc1cc(-c2ccc(N3CCN(C)CC3)cc2)cn2c(-c3cccc(C(=O)N(C)C)c3)cnc12,79.7% (active)
20,COc1ccc2c3c(n(C)c2c1)[C@@H](CO)NCC31CCN(CC2CC2)CC1,55.9% (active)
21,CN(CC1CCCO1)S(=O)(=O)c1ccc(C(=O)Nc2ccc([N+](=O)[O-])cc2)cc1 (stereo not given),-8.13% (inactive)
22,CCS(=O)(=O)N1CCC2(CC1)CN[C@H](CO)c1c2c2ccc(OC)cc2n1C,5.49% (inactive)
